Reference: PubChem BioAssay (EPA / NIEHS)
Results filed as inconclusive are left out. Activity calls are given as the source filed them. How the source made its calls, unless noted: active means hit-call score of the fitted dose curve at least 0.9, where 1 is the maximum; inactive means score below 0.9.

Tests used:
[1] = molecular target: Retinoic acid receptor alpha (Homo sapiens) (UniProt P10276); assay: ATG_DR5_RAR_CIS: Attagene CIS-FACTORIAL HepG2 Assay for human Retinoic Acid Receptor Alpha (RARE), DR5 submotif (AID 2282934); conditions: HepG2 Attagene cis-factorial RARE DR5 reporter, mRNA; actives raise or lower the signal
How it was run: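 HepG2 cells transiently transfected with multiplexed reporter units; DR5 cis-element drives reporter through endogenous transcription factors. After 24 h dosing, reporter mRNA quantified by RT-PCR, fluorescent labeling, HpaI digestion and capillary electrophoresis; bidirectional fitting versus DMSO.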

[2] = ATG_GLI_CIS: Attagene CIS-FACTORIAL HepG2 Assay for human Zinc Finger Protein GLI1 (AID 2282945); conditions: HepG2, Attagene cis-factorial reporter mRNA, GLI element; actives raise or lower the signal
How it was run: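 Transiently transfected HepG2 cells report endogenous transcription factor activity via cis-element-driven reporter units. After 24 h compound exposure, reporter mRNA was measured by RT-PCR with capillary electrophoresis; bidirectional fitting against DMSO baseline.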

[3] = ATG_GRE_CIS: Attagene CIS-FACTORIAL HepG2 Assay for human Glucocorticoid Response Elements (GRE) (AID 2282947); conditions: HepG2 GRE cis-reporter, Attagene multiplex mRNA; actives raise or lower the signal
How it was run: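 Read-out: fluorescent reporter-transcript fragments separated by capillary electrophoresis after RT-PCR. Transiently transfected HepG2 cells carrying cis-element-driven reporter units were dosed for 24 h; gain or loss of signal fitted against DMSO control.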

[4] = ATG_M_32_CIS: Attagene CIS-FACTORIAL HepG2 Assay for M32 Transcription Factor (Internal Marker) (AID 2282949); conditions: HepG2 Attagene cis-factorial M32 reporter, mRNA; actives raise or lower the signal;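 further: background control marker of the multiplexed CIS panel rather than a real target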
How it was run: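 Transient MRTU transfection of HepG2; 24 h compound treatment; TriZol RNA, oligo(dT) RT, reporter PCR, 6-FAM primer extension, HpaI cut, CE. Gain/loss of signal vs DMSO.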

[5] = ATG_MRE_CIS: Attagene CIS-FACTORIAL HepG2 Assay for human Metal Responsive Element (MRE) (AID 2282954); conditions: HepG2 MRE cis-reporter transcription, Attagene multiplex; actives raise or lower the signal
How it was run: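 RT-PCR/capillary electrophoresis readout of reporter mRNA, 24 h post-dosing, in HepG2 cells transfected with multiplexed cis-regulated reporter constructs. Gain or loss of signal fitted bidirectionally against DMSO baseline.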

[6] = ATG_PBREM_CIS: Attagene CIS-FACTORIAL HepG2 Assay for human Phenobarbital-responsive Enhancer Module (PBREM) (AID 2282955); conditions: HepG2 PBREM cis-reporter, Attagene multiplexed transcription; actives raise or lower the signal
How it was run: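 HepG2 cells transiently transfected with multiple cis-regulated reporter transcription units; endogenous factor activity at the PBREM element measured as reporter mRNA 24 h after dosing, via RT-PCR and capillary electrophoresis of fluorescent fragments; bidirectional fitting versus DMSO.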

[7] = molecular target: Hepatocyte nuclear factor 4-alpha (Homo sapiens) (UniProt P41235); assay: ATG_HNF4a_TRANS: Attagene TRANS-FACTORIAL HepG2 Assay for human Hepatocyte Nuclear Factor 4 alpha (HNF4a) (AID 2282982; active means hit-call score of the fitted dose curve at least 0.9, where 1 is the maximum); conditions: HepG2 HNF4a transactivation reporter, mRNA readout
How it was run: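 Transient MRTU transfection of HepG2, 24 h dosing. Readout: reporter mRNA via RT-PCR + capillary electrophoresis, fluorescence; activity fit upward relative to DMSO control.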

[8] = ATG_M_32_TRANS: Attagene TRANS-FACTORIAL HepG2 Assay for M32 Transcription Factor (Internal Marker) (AID 2282984; active means hit-call score of the fitted dose curve at least 0.9, where 1 is the maximum;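 further: transcript level of a background control reporter unit measured by RT-PCR and capillary electrophoresis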); conditions: HepG2 Attagene TRANS M32 internal marker reporter
How it was run: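 Read-out: fluorescent reporter cDNA fragments resolved by capillary electrophoresis after RT-PCR of total RNA. Transfected HepG2 cells were exposed to chemical for 24 h. Activity scored in the positive direction relative to DMSO.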

[9] = molecular target: Nuclear respiratory factor 1 (Homo sapiens) (UniProt Q16656); assay: ATG_NRF1_CIS: Attagene CIS-FACTORIAL HepG2 Assay for human Nuclear Respiratory Factor 1 (NRF1) Orphan Gene (AID 2282987); conditions: HepG2 NRF1 cis-element reporter, Attagene multiplex; actives raise or lower the signal
How it was run: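 HepG2 cells transiently transfected with multiple reporter transcription units under cis-regulatory promoter control, so endogenous transcription-factor activity is read. After 24 h compound exposure, reporter mRNA quantified by RT-PCR, fluorescent labelling, HpaI digestion and capillary electrophoresis; bidirectional fitting versus DMSO.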

[10] = ATG_NF_kB_CIS: Attagene CIS-FACTORIAL HepG2 Assay for human Nuclear Factor Kappa B (NF-kB) (AID 2282991); conditions: HepG2 Attagene cis-factorial NF-kB reporter mRNA; actives raise or lower the signal
How it was run: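 HepG2 cells transiently transfected with multiplexed cis-element reporter units measuring endogenous transcription factor activity; reporter mRNA read 24 h after dosing by RT-PCR, fluorescent labelling, HpaI digestion and capillary electrophoresis. Bidirectional fit against DMSO baseline.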

[11] = molecular target: human Peroxisome Proliferator-activated Receptor alpha (PPARa), PPARA (gene 5465) (UniProt Q07869); assay: ATG_PPARa_TRANS: Attagene TRANS-FACTORIAL HepG2 Assay for human Peroxisome Proliferator-activated Receptor alpha (PPARa) (AID 2283001; active means hit-call score of the fitted dose curve at least 0.9, where 1 is the maximum)
How it was run: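 Transient HepG2 transfection, GAL4-UAS reporters, NR-Gal4 chimeras; 24 h compound exposure. Readout: reporter transcripts by RT-PCR, 6-FAM primer extension, HpaI digest, capillary electrophoresis. Positive direction vs DMSO baseline.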

[12] = molecular target: Retinoic acid receptor RXR-alpha (Homo sapiens) (UniProt P19793); assay: ATG_RXRa_TRANS: Attagene TRANS-FACTORIAL HepG2 Assay for human Retinoid X Receptor alpha (RXRa) (AID 2283012; active means hit-call score of the fitted dose curve at least 0.9, where 1 is the maximum)
How it was run: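 Read-out: fluorescent reporter-transcript fragments quantified by capillary electrophoresis after RT-PCR. Transiently transfected HepG2 cells carrying GAL4-UAS reporters and NR-GAL4 chimeras were exposed to chemical for 24 h; activity scored as increase over DMSO.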

[13] = molecular target: human Retinoid X Receptor beta (RXRb), RXRB (gene 6257) (UniProt P28702); assay: ATG_RXRb_TRANS: Attagene TRANS-FACTORIAL HepG2 Assay for human Retinoid X Receptor beta (RXRb) (AID 2283013; active means hit-call score of the fitted dose curve at least 0.9, where 1 is the maximum)
How it was run: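 Read-out: reporter mRNA induction via RT-PCR plus capillary electrophoresis fluorescence, analysed as signal increase relative to DMSO. Cells were human HepG2, transiently transfected with GAL4-UAS reporter constructs and chimeric receptor-Gal4 fusions, dosed for 24 h.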

[14] = molecular target: Hepatocyte nuclear factor 3-beta (Homo sapiens) (UniProt Q9Y261); assay: ATG_FoxA2_CIS: Attagene CIS-FACTORIAL HepG2 Assay for human Forkhead box A2 (FOXA2) (AID 2282942); conditions: HepG2 cis-reporter transcription factor activity, 24 h; actives raise or lower the signal
How it was run: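 HepG2 cells transiently transfected with multiple cis-regulated reporter transcription units, dosed for 24 h. Reporter mRNA measured by RT-PCR, 6-FAM labelling, HpaI digestion and capillary electrophoresis; bidirectional fitting against DMSO baseline.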

[15] = ATG_RORE_CIS: Attagene CIS-FACTORIAL HepG2 Assay for human RAR-related Orphan Receptor Element (RORE) (AID 2282959); conditions: HepG2 Attagene cis-factorial RORE reporter, mRNA; actives raise or lower the signal
How it was run: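 HepG2 cells transiently transfected with multiple cis-element reporter transcription units, exposed to chemical for 24 h. Reporter mRNA quantified by RT-PCR, 6-FAM primer-extension labeling, HpaI digestion and capillary electrophoresis; bidirectional fit versus DMSO baseline.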

[16] = TOX21_p53_BLA_p2_viability: Viability Assessment in the Tox21 HCT-116 p53 Agonism Beta-lactamase Assay, Phase 2 (AID 2283591; active means hit-call score of the fitted dose curve at least 0.9, where 1 is the maximum;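 further: compound exposure lasted 16 h at 37 °C; actives lower the ATP signal meaning cytotoxicity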)
How it was run: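 HCT116 p53-bla cells, 4000/well, dosed after 5 h plating (217-fold dilution of DMSO stocks) and incubated 16 h at 37C. Viability taken as cellular ATP by CellTiter-Glo luminescence after 30 min RT; signal loss marks cytotoxicity.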

[17] = molecular target: Cellular tumor antigen p53 (Homo sapiens) (UniProt P04637); assay: TOX21_p53_BLA_p3_ratio: Tox21 HCT-116 p53 Agonism Beta-lactamase Assay, Ratio, Phase 3 (AID 2283596; active means hit-call score of the fitted dose curve at least 0.9, where 1 is the maximum)
How it was run: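 Cells were seeded at 4000/well, rested 5 h at 37C, then dosed with DMSO compound solutions (217-fold dilution) for 16 h. CCF4-AM substrate was loaded for 2 h at room temperature, and the 460/530 nm emission ratio was fitted for gain of signal versus DMSO.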

[18] = molecular target: Cellular tumor antigen p53 (Homo sapiens) (UniProt P04637); assay: TOX21_p53_BLA_p5_ratio: Tox21 HCT-116 p53 Agonism Beta-lactamase Assay, Ratio, Phase 5 (AID 2283599; active means hit-call score of the fitted dose curve at least 0.9, where 1 is the maximum)
How it was run: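 HCT-116 p53-bla cells (4000/well) plated 5 h, dosed with compound (217-fold DMSO dilution) for 16 h at 37 C; CCF4-AM substrate 2 h at room temperature. Activity is the 460/530 nm emission ratio (405 nm excitation), fitted in gain-of-signal direction versus DMSO.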

[19] = TOX21_p53_BLA_p5_viability: Viability Assessment in the Tox21 HCT-116 p53 Agonism Beta-lactamase Assay, Phase 5 (AID 2283600; active means hit-call score of the fitted dose curve at least 0.9, where 1 is the maximum)
How it was run: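 Viability is taken from cellular ATP content, measured by luciferase luminescence in the same wells after the beta-lactamase ratio read. Cells are seeded at 4000 per well and exposed to DMSO-dissolved compounds, diluted 217-fold, for 16 h.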

[20] = molecular target: Cellular tumor antigen p53 (Homo sapiens) (UniProt P04637); assay: TOX21_p53_BLA_p4_ratio: Tox21 HCT-116 p53 Agonism Beta-lactamase Assay, Ratio, Phase 4 (AID 2283601; active means hit-call score of the fitted dose curve at least 0.9, where 1 is the maximum)
How it was run: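 HCT-116 p53 beta-lactamase reporter cells (4000/well) preincubated 5 h, then compound (217-fold dilution of DMSO stock) for 16 h at 37C. CCF4-AM substrate added 2 h at room temperature; 460/530 nm emission ratio fitted upward versus DMSO.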

Cellular tumor antigen p53 (Homo sapiens), sequence (P04637 whole entry, looked up): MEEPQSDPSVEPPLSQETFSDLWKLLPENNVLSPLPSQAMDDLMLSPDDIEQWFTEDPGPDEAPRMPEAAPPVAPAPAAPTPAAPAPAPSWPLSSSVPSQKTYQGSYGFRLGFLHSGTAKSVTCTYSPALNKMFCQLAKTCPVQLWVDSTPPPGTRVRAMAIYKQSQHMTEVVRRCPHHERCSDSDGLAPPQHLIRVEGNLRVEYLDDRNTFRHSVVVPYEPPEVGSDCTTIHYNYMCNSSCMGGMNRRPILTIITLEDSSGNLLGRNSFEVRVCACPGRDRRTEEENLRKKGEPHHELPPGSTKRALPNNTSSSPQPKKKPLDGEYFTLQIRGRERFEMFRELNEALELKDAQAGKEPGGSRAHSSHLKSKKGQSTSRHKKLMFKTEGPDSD
Hepatocyte nuclear factor 4-alpha (Homo sapiens), sequence (P41235 whole entry, looked up): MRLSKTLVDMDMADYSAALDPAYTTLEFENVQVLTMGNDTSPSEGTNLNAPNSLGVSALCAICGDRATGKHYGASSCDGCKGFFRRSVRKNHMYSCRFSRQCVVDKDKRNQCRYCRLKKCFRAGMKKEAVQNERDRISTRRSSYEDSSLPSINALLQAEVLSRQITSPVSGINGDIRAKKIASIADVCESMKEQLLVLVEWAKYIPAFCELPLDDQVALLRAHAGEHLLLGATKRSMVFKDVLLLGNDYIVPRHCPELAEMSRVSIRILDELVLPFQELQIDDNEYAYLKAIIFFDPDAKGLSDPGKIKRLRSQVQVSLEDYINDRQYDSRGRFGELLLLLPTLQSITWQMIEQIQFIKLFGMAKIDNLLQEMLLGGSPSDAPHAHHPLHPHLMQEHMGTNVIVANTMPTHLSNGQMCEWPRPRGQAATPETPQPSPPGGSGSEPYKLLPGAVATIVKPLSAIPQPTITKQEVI
Retinoic acid receptor RXR-alpha (Homo sapiens), sequence (P19793 whole entry, looked up, the tested form may be a part): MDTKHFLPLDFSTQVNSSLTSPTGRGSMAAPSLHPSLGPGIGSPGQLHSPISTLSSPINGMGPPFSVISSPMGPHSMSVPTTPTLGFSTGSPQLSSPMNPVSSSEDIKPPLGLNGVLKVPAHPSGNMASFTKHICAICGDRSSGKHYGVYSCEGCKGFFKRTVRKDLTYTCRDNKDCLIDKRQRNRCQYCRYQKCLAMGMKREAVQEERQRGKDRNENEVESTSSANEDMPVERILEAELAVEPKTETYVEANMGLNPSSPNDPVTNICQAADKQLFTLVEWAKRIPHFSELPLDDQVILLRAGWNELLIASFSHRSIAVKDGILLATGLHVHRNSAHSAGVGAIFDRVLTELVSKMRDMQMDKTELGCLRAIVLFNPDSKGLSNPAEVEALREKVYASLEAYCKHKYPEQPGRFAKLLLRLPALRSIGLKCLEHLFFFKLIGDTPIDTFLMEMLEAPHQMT
human Peroxisome Proliferator-activated Receptor alpha (PPARa), PPARA (gene 5465), sequence (Q07869 whole entry, looked up, the tested form may be a part): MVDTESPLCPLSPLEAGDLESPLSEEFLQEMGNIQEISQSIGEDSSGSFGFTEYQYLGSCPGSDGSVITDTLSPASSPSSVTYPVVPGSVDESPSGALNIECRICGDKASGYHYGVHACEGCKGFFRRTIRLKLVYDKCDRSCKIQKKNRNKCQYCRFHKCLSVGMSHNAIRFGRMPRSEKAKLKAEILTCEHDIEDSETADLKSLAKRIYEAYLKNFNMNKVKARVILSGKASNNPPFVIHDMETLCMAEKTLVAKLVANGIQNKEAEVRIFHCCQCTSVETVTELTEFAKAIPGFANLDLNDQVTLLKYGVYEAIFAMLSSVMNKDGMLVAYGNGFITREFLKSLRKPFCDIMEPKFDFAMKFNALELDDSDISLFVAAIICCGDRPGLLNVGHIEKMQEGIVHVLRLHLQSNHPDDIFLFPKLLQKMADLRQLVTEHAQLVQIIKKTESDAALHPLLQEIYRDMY
human Retinoid X Receptor beta (RXRb), RXRB (gene 6257), sequence (P28702 whole entry, looked up, the tested form may be a part): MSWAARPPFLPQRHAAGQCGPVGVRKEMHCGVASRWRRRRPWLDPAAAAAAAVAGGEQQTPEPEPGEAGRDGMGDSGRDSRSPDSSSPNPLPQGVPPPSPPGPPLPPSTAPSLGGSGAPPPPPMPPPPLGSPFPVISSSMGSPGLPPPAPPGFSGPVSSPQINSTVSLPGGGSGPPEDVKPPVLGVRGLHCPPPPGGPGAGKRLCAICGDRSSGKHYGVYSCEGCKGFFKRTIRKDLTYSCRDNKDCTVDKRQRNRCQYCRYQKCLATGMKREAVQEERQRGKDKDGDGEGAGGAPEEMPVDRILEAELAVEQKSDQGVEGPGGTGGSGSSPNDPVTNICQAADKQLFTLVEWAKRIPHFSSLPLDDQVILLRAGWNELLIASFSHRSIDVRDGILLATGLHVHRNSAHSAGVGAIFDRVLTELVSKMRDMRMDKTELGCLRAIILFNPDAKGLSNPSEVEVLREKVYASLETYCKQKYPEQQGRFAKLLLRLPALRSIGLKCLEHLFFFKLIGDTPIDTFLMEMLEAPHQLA
Hepatocyte nuclear factor 3-beta (Homo sapiens), sequence (Q9Y261 whole entry, looked up): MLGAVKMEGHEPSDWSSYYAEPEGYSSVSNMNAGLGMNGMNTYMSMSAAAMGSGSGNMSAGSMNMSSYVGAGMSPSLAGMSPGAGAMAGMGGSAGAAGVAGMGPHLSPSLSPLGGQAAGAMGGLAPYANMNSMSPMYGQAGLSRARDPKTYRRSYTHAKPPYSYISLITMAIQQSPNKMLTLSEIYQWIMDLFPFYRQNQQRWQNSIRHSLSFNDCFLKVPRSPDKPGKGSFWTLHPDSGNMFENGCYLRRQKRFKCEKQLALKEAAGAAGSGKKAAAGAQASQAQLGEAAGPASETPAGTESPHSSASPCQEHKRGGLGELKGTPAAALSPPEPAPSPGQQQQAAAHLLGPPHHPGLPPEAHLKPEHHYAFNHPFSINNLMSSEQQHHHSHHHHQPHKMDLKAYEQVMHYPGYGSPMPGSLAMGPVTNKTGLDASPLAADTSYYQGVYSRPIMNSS
Nuclear respiratory factor 1 (Homo sapiens), sequence (Q16656 whole entry, looked up): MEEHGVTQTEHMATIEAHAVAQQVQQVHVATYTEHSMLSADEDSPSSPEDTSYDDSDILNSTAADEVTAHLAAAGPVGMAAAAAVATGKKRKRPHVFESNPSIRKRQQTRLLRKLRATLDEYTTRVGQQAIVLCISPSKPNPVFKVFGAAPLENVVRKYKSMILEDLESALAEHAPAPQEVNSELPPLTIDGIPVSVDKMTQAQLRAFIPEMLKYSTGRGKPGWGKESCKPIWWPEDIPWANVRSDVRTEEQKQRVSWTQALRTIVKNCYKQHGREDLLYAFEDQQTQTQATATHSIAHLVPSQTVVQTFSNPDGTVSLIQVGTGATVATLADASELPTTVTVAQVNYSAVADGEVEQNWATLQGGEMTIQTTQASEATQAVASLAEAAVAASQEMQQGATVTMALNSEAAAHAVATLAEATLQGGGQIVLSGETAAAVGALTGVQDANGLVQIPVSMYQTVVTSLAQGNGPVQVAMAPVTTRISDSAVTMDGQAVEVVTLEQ
Retinoic acid receptor alpha (Homo sapiens), sequence (P10276 whole entry, looked up): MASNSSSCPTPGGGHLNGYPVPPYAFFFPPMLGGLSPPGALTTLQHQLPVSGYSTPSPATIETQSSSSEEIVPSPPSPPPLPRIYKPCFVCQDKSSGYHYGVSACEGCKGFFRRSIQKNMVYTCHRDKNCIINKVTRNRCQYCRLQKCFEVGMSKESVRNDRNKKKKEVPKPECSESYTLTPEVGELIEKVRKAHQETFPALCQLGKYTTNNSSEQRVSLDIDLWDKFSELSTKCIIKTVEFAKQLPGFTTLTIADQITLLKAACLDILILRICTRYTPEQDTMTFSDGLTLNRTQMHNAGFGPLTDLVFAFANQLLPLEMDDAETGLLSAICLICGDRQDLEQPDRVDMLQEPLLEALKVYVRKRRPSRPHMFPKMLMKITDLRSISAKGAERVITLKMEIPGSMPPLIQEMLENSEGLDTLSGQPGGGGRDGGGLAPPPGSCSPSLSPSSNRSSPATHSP

O=C(OCc1ccccc1)c1ccccc1
outcome [1]: inactive | outcome [2]: inactive | outcome [3]: inactive | outcome [4]: inactive | outcome [5]: inactive | outcome [6]: inactive | outcome [7]: inactive | outcome [8]: inactive | outcome [9]: inactive | outcome [10]: inactive | outcome [11]: inactive | outcome [12]: inactive | outcome [13]: inactive

CCCC(=O)OC/C=C(\C)CCC=C(C)C
outcome [1]: inactive | outcome [14]: inactive | outcome [2]: inactive | outcome [3]: inactive | outcome [4]: inactive | outcome [5]: inactive | outcome [6]: inactive | outcome [7]: inactive | outcome [8]: inactive | outcome [9]: inactive | outcome [10]: inactive | outcome [11]: inactive | outcome [12]: inactive | outcome [13]: inactive

COc1ccccc1OCC(O)CO (stereo not given)
outcome [14]: inactive | outcome [2]: inactive | outcome [4]: inactive | outcome [15]: inactive | outcome [7]: inactive | outcome [8]: inactive | outcome [9]: inactive | outcome [10]: inactive | outcome [11]: inactive | outcome [13]: inactive | outcome [16]: inactive | outcome [17]: inactive | outcome [18]: inactive | outcome [19]: inactive | outcome [20]: inactive

CC1=C(CC(=O)O)c2cc(F)ccc2/C1=C\c1ccc(S(C)=O)cc1 (stereo not given)
outcome [14]: inactive | outcome [3]: inactive | outcome [4]: inactive | AC50 [6]: 26 µM (active) | outcome [8]: inactive | outcome [9]: inactive | outcome [10]: inactive | outcome [11]: inactive | outcome [12]: inactive | outcome [13]: inactive | outcome [18]: inactive | outcome [19]: inactive

O=[N+]([O-])c1ccc2nc[nH]c2c1
outcome [2]: inactive | outcome [5]: inactive | outcome [6]: inactive | outcome [15]: inactive | outcome [9]: inactive | outcome [10]: inactive
